From PubChem BioAssay (NCATS)
Records with an inconclusive call do not appear. Activity calls are given as the source filed them. Calls come from the whole dose curve; as a rule, active = well fitted curve in the direction sought with a large enough effect; inconclusive = small, poorly fitted or top-dose-only effect, or another doubt; inactive = no such curve, though single readings can be large; an effect the other way counts as inactive or inconclusive.

How the values were obtained:
[1] = qHTS of pediatric cancer cell lines to identify multiple opportunities for drug repurposing: Primary screen for OHS-50 cells (AID 1347103); note: nearly all actives have a fitted effect of over 40% in size; note: potency is the fitted concentration of half-maximal effect
Summary of the method: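 Cells (500-1,000/well) rested 5 h, then received compounds for 48 h; metabolically active cells were measured by CellTiter-Glo luminescence. Final concentrations spanned up to 46 µM (MIPE, 11-point) or 0.59 nM-46 µM (NPC, 8-point) in primary screens, 11-point in follow-ups.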

[2] = qHTS of pediatric cancer cell lines to identify multiple opportunities for drug repurposing: Primary screen for MG 63 (6-TG R) cells (AID 1347105); note: nearly all actives have a fitted effect of over 50% in size
Summary of the method: (§1)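 ATP-based luminescence (CellTiter-Glo) quantifies viability after a 48-hour exposure. Compounds are dosed across 8 or 11 final concentrations; DMSO and 2.3 µM bortezomib serve as controls.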

[3] = qHTS of pediatric cancer cell lines to identify multiple opportunities for drug repurposing: Primary screen for control Hh wild type fibroblast cells (AID 1347106);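 note: series mostly up to about 46 µM; a drop in luminescence marks cytotoxicity and a rise apparent proliferation; nearly all actives have a fitted effect of over 55% in size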
Summary of the method: (§2)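 Viability after 48 h compound treatment at 37C, 500-1,000 cells/well, read as ATP luminescence with CellTiter-Glo. Primary screens used 11-point (MIPE, 0.78 nM-46 µM) or 8-point (NPC, 0.59 nM-46 µM) final concentrations; follow-up screens used 11-point dilutions.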

[4] = qHTS of pediatric cancer cell lines to identify multiple opportunities for drug repurposing: Primary screen for Rh30 cells (AID 1347107); note: series mostly up to about 46 µM; nearly all actives have a fitted effect of over 75% in size
Summary of the method: as §2

[5] = qHTS of pediatric cancer cell lines to identify multiple opportunities for drug repurposing: Primary screen for Rh41 cells (AID 1347108);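 note: series mostly up to about 46 µM; luminescence drop marks cytotoxic hits; nearly all actives have a fitted effect of over 70% in size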
Summary of the method: as §1

[6] = qHTS of pediatric cancer cell lines to identify multiple opportunities for drug repurposing: Confirmatory screen for NB1643 cells (AID 1347109); note: nearly all actives have a fitted effect of over 45% in size; note: potency is the fitted concentration of half-maximal effect
Summary of the method: as §2

[7] = qHTS of pediatric cancer cell lines to identify multiple opportunities for drug repurposing: Confirmatory screen for A673 cells (AID 1347110); note: nearly all actives have a fitted effect of over 65% in size; note: potency is the fitted concentration of half-maximal effect
Summary of the method: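 Cells plated at 500-1,000/well were treated five hours later with multi-point dilutions up to 46 µM final. After two days, CellTiter-Glo was added and luminescence read.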

[8] = qHTS of pediatric cancer cell lines to identify multiple opportunities for drug repurposing: Confirmatory screen for DAOY cells (AID 1347114); note: nearly all actives have a fitted effect of over 65% in size; note: potency is the fitted concentration of half-maximal effect
Summary of the method: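 Viability measured as metabolically active cells via CellTiter-Glo luminescence following 48 hours of compound exposure, 11-point dilutions in confirmatory testing. 500-1,000 cells/well plated 5 hours before dosing; controls were DMSO and 2.3 µM bortezomib.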

[9] = qHTS of pediatric cancer cell lines to identify multiple opportunities for drug repurposing: Confirmatory screen for NB-EBc1 cells (AID 1347115); note: nearly all actives have a fitted effect of over 45% in size; note: potency is the fitted concentration of half-maximal effect
Summary of the method: as §2

[10] = qHTS of pediatric cancer cell lines to identify multiple opportunities for drug repurposing: Confirmatory screen for MG 63 (6-TG R) cells (AID 1347119); note: nearly all actives have a fitted effect of over 55% in size; note: potency is the fitted concentration of half-maximal effect
Summary of the method: as §2

[11] = qHTS of pediatric cancer cell lines to identify multiple opportunities for drug repurposing: Confirmatory screen for control Hh wild type fibroblast cells (AID 1347121); note: nearly all actives have a fitted effect of over 70% in size
Summary of the method: as §2

[12] = qHTS of pediatric cancer cell lines to identify multiple opportunities for drug repurposing: Confirmatory screen for U-2 OS cells (AID 1347122); note: nearly all actives have a fitted effect of over 65% in size; note: potency is the fitted concentration of half-maximal effect
Summary of the method: as §2

[13] = qHTS of pediatric cancer cell lines to identify multiple opportunities for drug repurposing: Confirmatory screen for Rh41 cells (AID 1347123); note: nearly all actives have a fitted effect of over 60% in size; note: potency is the fitted concentration of half-maximal effect
Summary of the method: as §2

[14] = qHTS of pediatric cancer cell lines to identify multiple opportunities for drug repurposing: Confirmatory screen for RD cells (AID 1347124);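 note: cells exposed to compound for 48 h before viability readout; nearly all actives have a fitted effect of over 65% in size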; note: potency is the fitted concentration of half-maximal effect
Summary of the method: as §2

[15] = qHTS of pediatric cancer cell lines to identify multiple opportunities for drug repurposing: Confirmatory screen for SK-N-MC cells (AID 1347111);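 note: potency is the fitted concentration of half-maximal effect; cells exposed to compound for 48 h before the readout; nearly all actives have a fitted effect of over 70% in size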
Summary of the method: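 SK-N-MC cells at 500-1,000 cells/well in growth media were pre-incubated 5 h, then exposed to compounds at 11-point dilutions for 48 h at 37 degrees C, 5% CO2. Viability was read as CellTiter-Glo luminescence.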

[16] = qHTS of pediatric cancer cell lines to identify multiple opportunities for drug repurposing: Confirmatory screen for TC32 cells (AID 1347118); note: nearly all actives have a fitted effect of over 65% in size; note: potency is the fitted concentration of half-maximal effect
Summary of the method: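 Luminescent CellTiter-Glo read-out of metabolically active TC32 cells after 48 h compound exposure. Primary: MIPE 11-point, 0.78 nM–46 µM; NPC 8-point, 0.59 nM–46 µM. Confirmatory: 11-point dilutions.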

[17] = qHTS of pediatric cancer cell lines to identify multiple opportunities for drug repurposing: Confirmatory screen for BT-37 cells (AID 1347117); note: nearly all actives have a fitted effect of over 55% in size; note: potency is the fitted concentration of half-maximal effect
Summary of the method: as §2

[18] = qHTS of pediatric cancer cell lines to identify multiple opportunities for drug repurposing: Confirmatory screen for Rh18 cells (AID 1347125); note: nearly all actives have a fitted effect of over 55% in size
Summary of the method: as §2

[19] = qHTS of pediatric cancer cell lines to identify multiple opportunities for drug repurposing: Primary screen for RD cells (AID 1347104)
Summary of the method: as §1

[20] = qHTS of pediatric cancer cell lines to identify multiple opportunities for drug repurposing: Confirmatory screen for BT-12 cells (AID 1347112); note: nearly all actives have a fitted effect of over 55% in size
Summary of the method: as §2

Measured: Potency

CCCN1CCO[C@@H]2c3cc(O)ccc3OC[C@@H]21
not listed: [15] | [16] | [17] | [18] | [19] | [20]
inactive: all other assays above

CC(=Cc1csc(C)n1)[C@@H]1C[C@H]2O[C@@H]2CCC[C@H](C)[C@@H](O)[C@@H](C)C(=O)C(C)(C)[C@@H](O)CC(=O)O1
inactive: [3] | [4] | [11]
active: [1] 0.001 µM | [7] 18.5 nM | [15] 20.8 nM | [8] 13.1 nM | [16] 14.7 nM | [10] 16.5 nM | [13] 0.0369 µM | [14] 46.5 nM

COc1cc([C@@H]2c3cc4c(cc3[C@@H](O)C3COC(=O)C32)OCO4)cc(OC)c1O (stereo partly specified)
inactive: [2] | [4] | [11] | [18]
active: [1] 0.0343 µM | [7] 522 nM | [8] 185 nM | [9] 3.69 µM | [17] 737 nM | [16] 585 nM | [10] 293 nM

Cc1c(C(=O)Nc2cccc(C(F)(F)F)c2)cc(-c2ccccc2)n1CCCN1CCOCC1
active: [1] 24.3 µM | [19] 18.7 µM | [6] 42.7 µM | [15] 26900 nM | [8] 38000 nM | [9] 42.7 µM | [17] 42700 nM | [12] 24 µM | [13] 21.4 µM
inactive: [3]

CC(C)(C)c1cc(C=C(C#N)C#N)cc(Br)c1O
active: [1] 30.6 µM
inactive: [3] | [4] | [5]

CS(=O)(=O)c1ccc(C(=O)C2C(=O)CCCC2=O)c([N+](=O)[O-])c1
not listed: [5] | [15] | [19]
inactive: all other assays above

C[C@](O)(COc1ccc(C#N)cc1)C(=O)Nc1ccc(C#N)c(C(F)(F)F)c1
active: [1] 27.3 µM
inactive: [2] | [3] | [4] | [5]

CC=C(C)C(=O)N[C@@H](c1ccccc1)[C@@H](O)C(=O)O[C@H]1C[C@@]2(O)[C@@H](OC(=O)c3ccccc3)[C@@H]3[C@]4(OC(C)=O)CO[C@@H]4C[C@H](O)[C@@]3(C)C(=O)[C@H](OC(C)=O)C(=C1C)C2(C)C
inactive: [3] | [4] | [11] | [18]
active: [1] 0.001 µM | [7] 32.9 nM | [15] 36.9 nM | [17] 52.2 nM | [10] 29.3 nM
